These results are taken from the supplement of paper PMC9135407.

This test concerns primary human hepatic stellate cells (donor 1). As to the kind of experiment: scaled lipid accumulation score (0 = DMSO-like, 1 = nortriptyline-like); higher = stronger HSC inactivation (lipid re-accumulation), active = hit call of the paper. The settings on record: 48 h.
The mark [1] stands for this setting: library stock concentration: 10 mM.
The mark [2] stands for this setting: library stock concentration: 3.33 mM.
The mark [3] stands for this setting: library stock concentration: 1 mM.
The mark [4] stands for this setting: library stock concentration: 80 uM.
Where [5] appears, read: library stock concentration: 400 uM.
[6] abbreviates: library stock concentration: 2 mM.
Where [7] appears, read: library stock concentration: 6.3 mM.
Where [8] appears, read: library stock concentration: 6.2 mM.

Structures are written as SMILES. Values joined by “and” are separate entries in the source; they are usually repeats but may differ in a detail not shown here. Identical values can stand only once. Counter-ions that a name gives are not always drawn. The whole screen tested about 5,800 compounds, of which about 620 (11%) showed activity. The entries come from a sample that favours actives as a whole. Values without a mark were called inactive.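 Rule for the calls: active = score above a cut-off or among the top three wells of a plate; in these data no inactive exceeds 0.85.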

As for `COc1cccc(CCc2ccccc2OCC[C@@H]2C[C@@H](O)CN2C)c1.Cl`, under setting [1], the “scaled lipid accumulation score” value is 1.18 (active).
Regarding `OCc1c[nH]c2ccccc12` [Indole-3-carbinol], the “scaled lipid accumulation score” value is not above 0 under setting [2] and not above 0 under setting [1].
In the case of `c1ccc2c(Cc3c[nH]c4ccccc34)c[nH]c2c1` [Diidolylmethane], the “scaled lipid accumulation score” value under setting [3] was not above -0.021.
For the compound `OC1(c2ccc(Cl)cc2)CCN(Cc2c[nH]c3ccccc23)CC1`, under setting [1], the “scaled lipid accumulation score” value was 1.17 (active).
As to `CC[C@@H](CC[C@@H](C)[C@H]1CC[C@H]2[C@@H]3CCC4C[C@@H](O)CC[C@]4(C)[C@H]3CC[C@]12C)C(C)C` (stereo partly drawn) [Beta-sistosterol], the “scaled lipid accumulation score” value was not above 0.
`COc1cc(OC)cc(OC)c1` [1,3,5-trimethoxybenzene]: the “scaled lipid accumulation score” value under setting [1] was not above 0.
As for `COc1ccc2nc3n[nH]c(C)c3c(NCCOCCO)c2c1`, the “scaled lipid accumulation score” value was not above -0.001 under setting [4]; not above -0.001 under setting [5]; not above -0.001 under setting [6]; 0.203 under setting [2]; 0.021 under setting [1].
On to `COc1cc(OC)cc(-c2ccc3ncc4ccc(=O)n(-c5ccc(N6CCNCC6)c(C(F)(F)F)c5)c4c3c2)c1`, for which the “scaled lipid accumulation score” value under setting [4] was 0.045, the “scaled lipid accumulation score” value under setting [5] was 0.305, the “scaled lipid accumulation score” value under setting [6] is 0.652 and the “scaled lipid accumulation score” value under setting [1] was 0.426.
As for `COc1ccc(-c2ccc3ncc4c(c3c2)n(-c2ccc(N3CCNCC3)c(C(F)(F)F)c2)c(=O)n4C)cn1`, the “scaled lipid accumulation score” value under setting [4] is 0.133; the “scaled lipid accumulation score” value under setting [6] is 0.546; the “scaled lipid accumulation score” value under setting [2] was 0.237; the “scaled lipid accumulation score” value under setting [1] is ≤ 0 and 0.223.
Consider `COc1ccc(-c2ccc3ncc4c(c3c2)n(-c2ccc(N3CCNCC3)c(C(F)(F)F)c2)c(=O)n4C)cn1.O=C(O)/C=C\C(=O)O`, for which the “scaled lipid accumulation score” value under setting [5] was 0.909 (active).
Take `S=c1[nH]c(-c2ccccc2)cn1-c1ccccc1`: the “scaled lipid accumulation score” value under setting [1] was not above -0.07.
Consider `Nc1c2c(nc3c1CCC3)CCCC2`, for which the “scaled lipid accumulation score” value under setting [1] was not above 0.
Take `CCCCCCCCCCCCCCCCOC[C@H](COP(=O)([O-])OCC[N+](C)(C)C)OC(=O)CCCCCCCC(=O)O` [Azelaoyl PAF]: under setting [3], the “scaled lipid accumulation score” value is not above 0.
For the compound `CN(C)CCCN1c2ccccc2Sc2ccc(Cl)cc21` [Chlorpromazine HCl], the “scaled lipid accumulation score” value runs as follows: under setting [2], 0.38; under setting [7], 0.53.
Consider `CN(C)CCCN1c2ccccc2Sc2ccc(Cl)cc21`, for which, under setting [1], the “scaled lipid accumulation score” value is 0.711.
Same read-out and setting: the value for `CN(C)CCCN1c2ccccc2Sc2ccc(Cl)cc21.Cl` [Chlorpromazine HCl] was 0.833 (active).
Turning to `CC(CN1c2ccccc2Sc2ccccc21)N(C)C` (centres undefined) [Promethazine hydrochloride], the “scaled lipid accumulation score” value is 0.571. Also, under setting [8], the “scaled lipid accumulation score” value is 0.655. Further, under setting [1], the “scaled lipid accumulation score” value is 0.748.
Take `CCN(CC)C(C)CN1c2ccccc2Sc2ccccc21` (centres undefined) [Ethopropazine hydrochloride]: the “scaled lipid accumulation score” value is 0.644. Also, for the setting “library stock concentration: 5.7 mM”, the “scaled lipid accumulation score” value is 0.667. The “scaled lipid accumulation score” value under setting [1] is 0.301 and 0.673.
Take `CN(C)CCCN1c2ccccc2Sc2ccccc21.Cl` [Promazine hydrochloride]: under setting [1], the “scaled lipid accumulation score” value was 0.923 (active).
On to `CN(C)CCCN1c2ccccc2Sc2ccccc21` [Promazine hydrochloride], for which the “scaled lipid accumulation score” value was 0.365. Besides, the “scaled lipid accumulation score” value under setting [8] is 0.834. For the same compound, the “scaled lipid accumulation score” value under setting [1] was 0.324.
Turning to `CN(C)CCCN1c2ccccc2Sc2ccc(Cl)cc21` [Chlorpromazine] [listing 1 of 2 here], the “scaled lipid accumulation score” value under setting [1] is 0.466.
Take `CC(CN1c2ccccc2Sc2ccccc21)N(C)C` (centres undefined) [Phenergan]: under setting [1], the “scaled lipid accumulation score” value was 0.649.
As for `CN(C)CCCN1c2ccccc2Sc2ccc(Cl)cc21` [Chlorpromazine hydrochloride], the “scaled lipid accumulation score” value is 0.717. For the same compound, the “scaled lipid accumulation score” value under setting [1] was 0.259.
Take `CC(CN1c2ccccc2Sc2ccccc21)N(C)C` (centres undefined) [Promethazine HCl]: the “scaled lipid accumulation score” value under setting [2] was not above 0, the “scaled lipid accumulation score” value (library stock concentration: 7 mM) was 0.609 and the “scaled lipid accumulation score” value under setting [1] is 0.62.
In the case of `CN(C)CCCN1c2ccccc2Sc2ccc(Cl)cc21` [Chlorpromazine] [listing 2 of 2 here], the “scaled lipid accumulation score” value under setting [7] is 1.09 (active).
`CC(CN1c2ccccc2Sc2ccccc21)N(C)C.Cl` (centres undefined) [Promethazine hydrochloride]: under setting [1], the “scaled lipid accumulation score” value was 0.888 (active).
Take `CCCCCC(O)C=CC1C(O)CC(O)C1CC=CCCCC(=O)OC` (stereo not drawn) [Prostaglandin F2.alpha. methyl ester]: the “scaled lipid accumulation score” value under setting [3] is not above 0.
In the case of `Nc1ncnc2c1nc(Br)n2[C@@H]1O[C@@H]2COP(=O)(O)O[C@H]2[C@H]1O` [8-Bromo-cAMP], for the setting “library stock concentration: 12.3 mM”, the “scaled lipid accumulation score” value is 0.137.
With `Nc1ncnc2c1nc(Br)n2[C@@H]1O[C@@H]2COP(=O)(O)O[C@H]2[C@H]1O` [8-Bromo-cAMP, sodium salt], the “scaled lipid accumulation score” value under setting [1] was not above -0.006.
With `CC(NC(=O)c1ccccc1/N=C/c1c(O)ccc2ccccc12)c1ccccc1` (centres undefined) [Sirtinol], the “scaled lipid accumulation score” value was 0.008 under setting [2]; 0.024 and ≤ -0.001 under setting [1].
In the case of `CCCCCCCCCCCCCCCCOC[C@H](COP(=O)([O-])OCC[N+](C)(C)C)OC` [2-O-methyl PAF C-16], under setting [3], the “scaled lipid accumulation score” value was not above 0.
`CCCCC[C@H](O)/C=C/[C@H]1CC[C@H](O)[C@@H]1C/C=C\CCCC(=O)O` [11-deoxy Prostaglandin F2.alpha.]: the “scaled lipid accumulation score” value under setting [3] is not above 0.
On the same count and under the same terms, as for `CCCCCCC(=O)SC[C@H](COP(=O)([O-])OCC[N+](C)(C)C)SC(=O)CCCCCC` [1,2-bis(heptanoylthio) Glycerophosphocholine], the figure is not above 0.
As for `CNC(=O)[C@H](Cc1c[nH]c2ccccc12)NC(=O)[C@@H](CC(=O)NO)CC(C)C`, the “scaled lipid accumulation score” value (library stock concentration: 12.9 mM) is not above -0.009.
As to `CNC(=O)[C@H](Cc1c[nH]c2ccccc12)NC(=O)[C@@H](CC(=O)NO)CC(C)C` [Ilomastat (GM6001, Galardin)], the “scaled lipid accumulation score” value under setting [2] is not above -0.009 and the “scaled lipid accumulation score” value under setting [1] was not above 0.
In the case of `NC(=O)N1c2ccccc2CC(O)c2ccccc21` (centres undefined) [Licarbazepine], under setting [1], the “scaled lipid accumulation score” value is 0.008.
Regarding `O=c1c(O)c(-c2ccc(O)c(O)c2)oc2cc(O)c(O)c(O)c12` [Quercetagetin], the “scaled lipid accumulation score” value under setting [2] is not above 0.
For `O=C(O)C(Cc1c[nH]c2ccccc12)N1C(=O)c2ccccc2C1=O` (centres undefined), the “scaled lipid accumulation score” value under setting [4] was not above 0; the “scaled lipid accumulation score” value under setting [5] is not above 0; the “scaled lipid accumulation score” value under setting [6] is not above 0; the “scaled lipid accumulation score” value under setting [2] was not above 0; the “scaled lipid accumulation score” value under setting [1] is 0.017 and ≤ 0.
For `C#CCOc1ccccc1CCCCCC(=O)NS(C)(=O)=O`, the “scaled lipid accumulation score” value under setting [3] was 0.013.
Regarding `O=C1CCc2ccc(OCCCCN3CCN(c4cccc(Cl)c4Cl)CC3)cc2N1`, under setting [1], the “scaled lipid accumulation score” value was 0.964 (active).
As for `O=C1CCc2ccc(OCCCCN3CCN(c4cccc(Cl)c4Cl)CC3)cc2N1` [Aripiprazole], the “scaled lipid accumulation score” value runs as follows: under setting [2], not above 0; (library stock concentration: 4.5 mM) 0.238 and 0.464; under setting [1], 0.827.
`O=C1CCc2cc(OCCCCc3nnnn3C3CCCCC3)ccc2N1` [Cilostazol]: the “scaled lipid accumulation score” value was not above 0. Further, the “scaled lipid accumulation score” value under setting [2] is not above 0. The “scaled lipid accumulation score” value (library stock concentration: 5.4 mM) was not above 0.
Take `Cn1sc(=O)n(Cc2ccccc2)c1=O` [GSK-3b Inhibitor I]: under setting [2], the “scaled lipid accumulation score” value is not above 0.
`Cc1ccc(NC2=CC(=O)c3sc(C)nc3C2=O)cc1` [Cdk4 Inhibitor III]: under setting [2], the “scaled lipid accumulation score” value is 0.942 (active).
Regarding `Cc1ccc(NC2=CC(=O)c3sc(C)nc3C2=O)cc1` [Ryuvidine], under setting [1], the “scaled lipid accumulation score” value is 0.904 (active).
In the case of `O=C(O)[C@]1(Cc2cccc(Nc3nccs3)n2)CC[C@@H](Oc2cccc(Cl)c2F)CC1`, the “scaled lipid accumulation score” value was not above 0 under setting [2] and 0.039 under setting [1].
With `CCC[C@H](NC(=O)[C@@H]1[C@H]2CCC[C@H]2CN1C(=O)[C@@H](NC(=O)[C@@H](NC(=O)c1cnccn1)C1CCCCC1)C(C)(C)C)C(=O)C(=O)NC1CC1` [Telaprevir (VX-950)], the “scaled lipid accumulation score” value is not above 0 under setting [2] and not above 0 under setting [1].
Regarding `CCCCCCCCCCCCCCCCOC[C@H](COP(=O)([O-])OCC[N+](C)(C)C)OC(=O)NC` [Methylcarbamyl PAF C-16], the “scaled lipid accumulation score” value under setting [3] is not above 0.
Consider `O=C(O)CCC/C=C\C[C@H]1[C@@H](/C=C/[C@@H](O)CCc2ccccc2)[C@H](O)C[C@@H]1O` [8-iso-17-phenyl trinor Prostaglandin F2.alpha.], for which, under setting [3], the “scaled lipid accumulation score” value was not above 0.
For `O=C1CC2(CCCC2)CC(=O)N1CCCCNCC1COc2ccccc2O1` (centres undefined), the “scaled lipid accumulation score” value under setting [1] was 0.376.
For `CCN(CC)CCOC(=O)C(c1ccccc1)C1CCCCC1` (centres undefined) [Drofenine hydrochloride], the “scaled lipid accumulation score” value was 0.317. Under setting [1], the “scaled lipid accumulation score” value is 0.335.
Regarding `CNC(C)C(=O)NC(C(=O)N1CCCC1C(=O)NC(C(=O)NCCCCCCNC(=O)C(NC(=O)C1CCCN1C(=O)C(NC(=O)C(C)NC)C1CCCCC1)C(c1ccccc1)c1ccccc1)C(c1ccccc1)c1ccccc1)C1CCCCC1` (centres undefined), the “scaled lipid accumulation score” value runs as follows: under setting [2], 0.26; under setting [1], 0.061.
Turning to `Cl.O=C(NCCCN1CCCCCC1)C(c1ccccc1)C1CCCCC1` (centres undefined), under setting [1], the “scaled lipid accumulation score” value is 0.897 (active).
Turning to `CN1CC(O)C(O)C(O)C1CO` (centres undefined) [N-Methyl-1-deoxynojirimycin], the “scaled lipid accumulation score” value under setting [1] is not above -0.07.
Regarding `Cc1n[nH]c2ccc(-c3cncc(OC[C@@H](N)Cc4ccccc4)c3)cc12`, the “scaled lipid accumulation score” value under setting [2] is 1.24 (active).
Regarding `Cc1[nH]nc2ccc(-c3cncc(OC[C@@H](N)Cc4ccccc4)c3)cc12`, under setting [1], the “scaled lipid accumulation score” value is 0.795.
Consider `O=c1cnn([C@@H]2O[C@H](CO)[C@@H](O)[C@H]2O)c(=O)[nH]1`, for which the “scaled lipid accumulation score” value under setting [1] was not above 0.
With `CNCCC(Oc1ccc(C(F)(F)F)cc1)c1ccccc1.Cl` (centres undefined), under setting [1], the “scaled lipid accumulation score” value was 0.914 (active).
`CNCCC(Oc1ccc(C(F)(F)F)cc1)c1ccccc1.Cl` (centres undefined) [Fluoxetine]: the “scaled lipid accumulation score” value (library stock concentration: 5.8 mM) was 0.96 (active).
Take `CNCCC(Oc1ccc(C(F)(F)F)cc1)c1ccccc1.Cl` (centres undefined) [Fluoxetine hydrochloride]: the “scaled lipid accumulation score” value under setting [1] was 1.57 (active).
Regarding `CNCCC(Oc1ccc(C(F)(F)F)cc1)c1ccccc1.Cl` (centres undefined) [Fluoxetine HCl], the “scaled lipid accumulation score” value is 0.709 (active) under setting [2] and 1.02 (active) under setting [1].
On to `CCCCCCCCCCCCCCCC(=O)N[C@H](C)CO` [R-Palmitoyl-(1-methyl) Ethanolamide], for which the “scaled lipid accumulation score” value under setting [3] was 0.031.
Regarding `CCCCC[C@H](O)/C=C/[C@H]1[C@@H](O)CC(=O)[C@@H]1CCCCCCC(=O)O` [11.beta.-Prostaglandin E1], under setting [3], the “scaled lipid accumulation score” value is not above 0.
